Experimental data reported in PubChem BioAssay (NCI).
The panel holds about 83,000 compounds, 20% with a hit somewhere; the sample as a whole holds those more often.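 The endpoint reported here, percent growth, reads 100 for growth as untreated, 0 for no net growth and -100 for all cells dead.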 Values without a mark were called inactive. Active and inactive are the calls of the source. The calls were made as follows: active = growth percent below 10; inactive = the rest.

What was measured:
Assay in all cases: NCI-60 one-dose screen, 48 h (100 = growth as untreated, 0 = no growth, -100 = all killed)
Conditions in all cases: 10 µM
NCI-H23 lung = system: NCI-H23 lung
NCI-H226 lung = system: NCI-H226 lung
NCI-H322M lung = system: NCI-H322M lung
HOP-62 NSCLC = system: HOP-62 NSCLC
NCI-H460 lung = system: NCI-H460 lung
HOP-92 NSCLC = system: HOP-92 NSCLC
NCI-H522 lung = system: NCI-H522 lung
A549/ATCC NSCLC = system: A549/ATCC NSCLC
786-0 renal = system: 786-0 renal
COLO 205 colon = system: COLO 205 colon

SMILES	growth (NCI-H23 lung)	growth (NCI-H226 lung)	growth (NCI-H322M lung)	growth (HOP-62 NSCLC)	growth (NCI-H460 lung)	growth (HOP-92 NSCLC)	growth (NCI-H522 lung)	growth (A549/ATCC NSCLC)	growth (786-0 renal)	growth (COLO 205 colon)
c1ccc(/C(=N\N=C(/c2ccccc2)c2cccs2)c2cccs2)cc1	97.3%	89.3%	83.1%	102%	105%	92%	83.1%	105%	84.8%	99.3%
CCN1C(=O)/C(=C/C=C/N(C)c2ccccc2)SC1=S	92.9%	66.4%	94.6%	36.2%	94.7%	103%	60.9%	82.8%	79.8%	104%
NC(=S)NN=C1CCCC1	83.2%	95.6%	91.7%	95%	104%	82.1%	99.8%	81.1%	106%	101%
c1ncc2[nH]cnc2n1	104%	99.5%	85.7%	104%	105%	89.4%	89.2%	86.7%	95.2%	101%
CSc1[nH]c(=O)ncc1F	101%	99.7%	97.8%	109%	106%	116%	100%	93.3%	104%	110%
CC(C)OC(=O)c1cc(NC(=S)OC(C)C)ccc1Cl	79.7%	86.6%	85.8%	91.5%	108%	73.8%	77.4%	70.6%	82.2%	102%
N#CCc1ccc([N+](=O)[O-])cc1	98.5%	98.2%	99.1%	90.7%	102%	92.7%	101%	96.6%	106%	105%
[O-][N+](=Nc1cccc(Cl)c1)c1cccc(Cl)c1	94.5%	114%	95.9%	107%	99%	94.1%	148%	95.1%	109%	116%
O/N=C/c1ccc(O)cc1O	105%	108%	117%	101%	109%	92%	86%	91.4%	108%	111%
O=C(CN1CCNCC1)N1CCOCC1	93.3%	116%	106%	103%	117%	103%	111%	95.4%	101%	110%
O=[N+]([O-])c1ccc(-c2noc(-c3cccs3)n2)cc1	82.1%	86.3%	81.4%	87.6%	82.7%	91.8%	81.7%	81.3%	76.1%	111%
O=[N+]([O-])c1ccc(/C=C/C=C/c2ccccc2)c(Cl)c1	89.8%	102%	96.4%	105%	84.5%	84.4%	80.9%	89.8%	95.6%	119%
CC(=O)OCC1OC(OC2=C(CC=C(C)C)C(=O)c3ccccc3C2=O)C(OC(C)=O)C(OC(C)=O)C1OC(C)=O (stereo unspecified)	23.3%	57.1%	77.5%	94.5%	34.6%	-3.11% (active)	22.3%	79.5%	88.9%	66%
CC(=O)Cc1cc(-c2cc(CC(C)=O)[nH]n2)n[nH]1	102%	99.3%	96.2%	95.1%	105%	104%	95.8%	102%	103%	110%
COc1ccccc1N1CCN(C(=S)Nc2ccccc2)CC1	92.8%	99.4%	93.2%	89.7%	102%	80.9%		99.7%	96.3%	97.4%
OCC1OC(OC2C(O)C(CO)OC2(CO)OC2OC(CO)C(O)C(O)C2O)C(O)C(O)C1O (stereo unspecified)	103%	115%	120%	98.6%	111%	90.3%		98%		117%
COc1cc2c(cc1OC)[C@H](C(=O)O)[C@@H](c1ccc(OC(C)C)c(OC)c1)N(C)C2=O	96.8%	89.9%	83.5%	92.4%	105%	83.3%		106%	100%	118%
Nc1ccc(NC(=O)c2cccc(N)c2)cc1	96.7%	99.1%	95.2%	86.5%	101%	81.1%		47.6%	101%	114%
CCOC(=O)/C(C#N)=C/c1cccc(C)c1	99.5%	109%	95%	101%	103%	83.8%		95.5%	98.3%	119%
CC1CC(O)CC(C)(C)C1 (stereo unspecified)	98.4%	106%	98.2%	97.9%	106%	96.5%		97.3%	107%	102%
O=C(Cc1ccc(OCc2ccccc2)cc1)NCc1ccc2c(c1)OCO2	78.3%	99.6%	80.8%	77.9%	28.7%	86.8%		58.2%	88.7%	85.5%
COc1cccc(COC(=O)Nc2ccccc2)c1OC	110%	96.6%	101%	100%	103%	109%		94.5%	98.9%	114%
CC(CN1CCCCC1)NC(=O)c1scnc1-c1ccccc1 (stereo unspecified)	101%	108%	95.6%	100%	111%	91.9%		96.8%	102%	104%
c1ccc(Cc2ccccc2)cc1	107%	112%	96.2%	101%	109%	59.2%		39.8%	92.7%	125%
O=S(=O)(O)c1ccc(Cl)c(Cl)c1	101%	111%	127%	102%	110%	94.3%		95.5%	98.5%	117%
O=C(Nc1ccccc1C(=O)NCC1CC1)c1cccs1	109%	88.1%	126%	103%	105%	71.6%		102%	101%	116%
N#CC(=Nc1cccc(F)c1)C1=C(O)c2ccccc2C1=O	94.8%	79.6%	96.3%	88.4%	102%	63.8%		95.6%	97.5%	96%
